The record followed here is ChEMBL document CHEMBL1201862, “PubChem BioAssay data set” (2004).

Hit rate of the full screen: of about 400,000 compounds, about 2,100 (0.53%) were called active. Another 14% or so got no clear call; they are omitted. The rule behind the calls is not given here. Many of the other results were omitted from the sample, so actives are more common in it than they were.

The target of this experiment is Ataxin-2 (Homo sapiens) (UniProt Q99700). Put plainly: qHTS for Inhibitors of ATXN expression. It counts as functional.
Ataxin-2 (Homo sapiens), sequence (Q99700 whole entry): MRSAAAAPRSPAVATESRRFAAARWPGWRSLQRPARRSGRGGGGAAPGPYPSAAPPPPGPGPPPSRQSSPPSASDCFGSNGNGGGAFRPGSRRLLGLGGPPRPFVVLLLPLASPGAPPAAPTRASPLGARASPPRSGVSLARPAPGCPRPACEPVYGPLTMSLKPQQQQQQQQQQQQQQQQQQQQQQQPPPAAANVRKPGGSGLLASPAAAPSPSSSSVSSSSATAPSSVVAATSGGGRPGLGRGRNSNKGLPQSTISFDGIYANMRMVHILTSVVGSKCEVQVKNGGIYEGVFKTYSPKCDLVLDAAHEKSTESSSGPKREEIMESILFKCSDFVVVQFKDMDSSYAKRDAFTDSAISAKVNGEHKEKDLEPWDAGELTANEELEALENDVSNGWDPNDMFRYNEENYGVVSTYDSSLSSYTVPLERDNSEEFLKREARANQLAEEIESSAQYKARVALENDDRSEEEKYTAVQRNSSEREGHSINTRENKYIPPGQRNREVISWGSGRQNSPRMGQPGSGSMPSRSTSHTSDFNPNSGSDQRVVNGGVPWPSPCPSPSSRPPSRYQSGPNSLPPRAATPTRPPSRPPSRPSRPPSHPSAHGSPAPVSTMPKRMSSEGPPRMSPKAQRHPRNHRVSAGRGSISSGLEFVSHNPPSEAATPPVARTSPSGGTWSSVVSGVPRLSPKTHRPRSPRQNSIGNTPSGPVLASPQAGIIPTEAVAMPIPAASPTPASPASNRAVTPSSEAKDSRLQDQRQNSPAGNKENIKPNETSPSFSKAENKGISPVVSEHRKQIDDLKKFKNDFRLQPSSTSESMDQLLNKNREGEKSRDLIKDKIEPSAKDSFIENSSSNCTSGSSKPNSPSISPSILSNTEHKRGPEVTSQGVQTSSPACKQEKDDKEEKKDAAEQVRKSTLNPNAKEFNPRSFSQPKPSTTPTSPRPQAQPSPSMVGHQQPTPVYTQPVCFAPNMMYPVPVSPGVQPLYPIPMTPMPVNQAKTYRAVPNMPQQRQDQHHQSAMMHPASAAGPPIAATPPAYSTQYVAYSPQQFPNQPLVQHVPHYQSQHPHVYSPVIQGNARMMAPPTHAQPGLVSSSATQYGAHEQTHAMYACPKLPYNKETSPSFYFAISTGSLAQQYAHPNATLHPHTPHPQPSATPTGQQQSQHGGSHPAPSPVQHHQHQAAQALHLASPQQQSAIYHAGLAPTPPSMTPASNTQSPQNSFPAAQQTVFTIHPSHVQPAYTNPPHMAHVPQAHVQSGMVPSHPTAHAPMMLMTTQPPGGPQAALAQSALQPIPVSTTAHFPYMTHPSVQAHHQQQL
As for `O=C1CC(c2cccc(Br)c2)C2=C(COC2=O)N1` (stereo unspecified), the Potency entry was “inactive”.

Consider `Cc1nc2sc(C(=O)c3ccccc3)c(N)c2c(C)c1C`, for which the Potency entry was “inactive”.

Regarding `N=c1c2c(ncn1Cc1ccco1)Oc1ccc3ccccc3c1C2c1ccccc1` (stereo unspecified), the Potency is 12.6 µM (active).

Regarding `CCOC(O)=C(C(C)=N)C1CC(=O)NC1=O` (stereo unspecified), the Potency result is “inactive”.

`CC(=O)c1ccc(NC(=O)COC(=O)Cc2ccsc2)cc1`: the Potency result was “inactive”.

Regarding `Oc1c(Cl)cc(Cl)cc1/C=N/c1nc[nH]n1`, the Potency entry was “inactive”.

As for `Cc1[nH]n(-c2ccc(Cl)cc2)c(=O)c1N=Nc1cccnc1`, the Potency result is “inactive”.

`COc1cc(CNCCN2CCOCC2)ccc1OCc1ccc(Cl)cc1Cl`: the Potency was 25.1 µM (active).

`CCCCC[C@@H](C)N1C[C@H](COCc2ccccc2)Oc2cc(N3CCC[C@H]3CO)ccc2S1(=O)=O`: the Potency is 10 µM (active).

Take `CCN(Cc1ccccc1)C(=O)CSc1ccccc1C(=O)O`: the Potency result is “inactive”.

Regarding `O=C1CCCC(O)=C1C1C2=C(CCCC2=O)OC2=C1C(=O)CCC2`, the Potency result was “inactive”.

With `C=C(C)COc1ccc(-c2[nH]nc(C)c2-c2ccc(Br)cc2)c(O)c1`, the Potency is 25.1 µM (active).

As for `COc1ccc(CCNC(=O)Cc2c(C)c3ccc(O)c(C)c3oc2=O)cc1OC`, the Potency result was “inactive”.

Consider `O=C(NCCc1csc(-c2cccnc2)n1)c1ccc(Br)o1`, for which the Potency result was “inactive”.

For the compound `COc1ccc(CCn2c(=S)[nH]c3cc(C(=O)NCc4ccco4)ccc3c2=O)cc1OC`, the Potency is 28.2 µM (active).

For `CCOc1cc(-c2noc(-c3ccncc3)n2)cc(Br)c1OC`, the Potency is 44.7 µM (active).

In the case of `Cc1ccc(C(=O)NNC(=O)COC(=O)COc2ccccc2C#N)cc1`, the Potency entry was “inactive”.

For the compound `CCN(CC)CCCC(C)n1c2nc(=O)[nH]c(=O)c-2nc2cc(Cl)ccc21` (stereo unspecified), the Potency result was “inactive”.

On to `CCOCCCn1/c(=N/C(C)=O)c(C#N)cc2c(=O)n3ccccc3nc21`, for which the Potency result is “inactive”.

Turning to `CCc1ccc(C2c3c(-c4ccccc4O)n[nH]c3C(=O)N2Cc2cccnc2)cc1` (stereo unspecified), the Potency is 22.4 µM (active).

As for `COc1ccc(C(=O)NCCNc2nc3c(C)cccc3cc2C#N)cc1`, the Potency entry was “inactive”.

As for `CC(C)(C)c1ccc(C2Sc3ccccc3NC3=C2C(=O)c2ccccc23)cc1` (stereo unspecified), the Potency is 39.8 µM (active).

For `Cc1cccc(COC[C@H](Cc2ccccc2)N2CCN(C(=O)c3cccc(Cl)c3)CCC2=O)c1`, the Potency was 25.1 µM (active).

As to `c1ccc(CNc2nc(NCCOc3ccccc3)c3sccc3n2)cc1`, the Potency was 22.4 µM (active).

For `CCOC(=O)c1cc2c(=O)n3ccccc3nc2n(Cc2ccco2)/c1=N/C(=O)c1ccc(OC)cc1`, the Potency result is “inactive”.

Turning to `O=C1CSC(N/N=C/c2ccncc2)=N1`, the Potency result is “inactive”.

Consider `CCOc1ccc(N2CC(c3nc4ccccc4n3CCCOc3ccccc3)CC2=O)cc1` (stereo unspecified), for which the Potency was 22.4 µM (active).

Take `CN(NC(=O)COc1ccccc1)C1=NS(=O)(=O)c2ccccc21`: the Potency entry is “inactive”.

For `O=C(CN1CCc2ccccc21)Nc1ccc2c(c1)OCCCO2`, the Potency result is “inactive”.

With `COc1cc(Cl)cc(/C=N\NC(=O)c2ccc3c(c2)OCO3)c1O`, the Potency entry is “inactive”.

With `CC1=C(C(=O)N2CCCCCC2)CC(CC(=O)NCCCCc2ccccc2)C(=O)N1Cc1ccccc1` (stereo unspecified), the Potency is 35.5 µM (active).

As for `CCN(CCn1cccn1)C(=O)CC1C(=O)NCCN1Cc1ccc(F)cc1` (stereo unspecified), the Potency entry is “inactive”.

Take `CCN(c1ccccc1)S(=O)(=O)c1ccc(NC(=O)c2nc(S(C)(=O)=O)ncc2Cl)cc1`: the Potency is 17.8 µM (active).

As to `O=C(CCN1C(=O)/C(=C/c2ccc(F)cc2)SC1=S)Nc1cccnc1`, the Potency entry was “inactive”.

As to `Oc1ccc(Br)cc1C1Nc2ccccc2S1` (stereo unspecified), the Potency entry is “inactive”.

As for `CCN(CC)C(=O)CSC(Nc1cccc(F)c1)=C(C#N)C#N`, the Potency result is “inactive”.

`COc1cc(N(C(C)=O)c2ccc(O)cc2)c2ncccc2c1`: the Potency result was “inactive”.

For the compound `CCn1cnc2c1c(=O)n(CC(=O)NN)c(=O)n2Cc1ccccc1`, the Potency entry is “inactive”.

As to `C=CCO/C(O)=C1\C(C)=NC(SCC(=O)Nc2nccs2)=C(C#N)C1c1ccc(Cl)cc1` (stereo unspecified), the Potency entry was “inactive”.

As to `CCOC(=O)C1CCN(S(=O)(=O)c2cc3c(cc2C)NC(=O)CO3)CC1`, the Potency entry was “inactive”.

`O=C(Nc1nc2n(n1)C(c1ccc(Cl)cc1)C=C(c1ccccc1)N2)c1ccco1` (stereo unspecified): the Potency result is “inactive”.

In the case of `O=C(CSc1nnnn1C1CC1)N1CCN(c2ccc(O)cc2)CC1`, the Potency result is “inactive”.

Turning to `O=C(NCc1ccc(F)cc1)c1cccc2c1C(=O)c1ccc(N3CCC(Cc4ccccc4)CC3)cc1S2(=O)=O`, the Potency entry was “inactive”.

For `Cc1ccccc1NC(=O)CN1C(=O)S/C(=C\c2ccc(-c3cc(C(=O)O)ccc3C)o2)C1=O`, the Potency entry is “inactive”.

As to `CCOCCCn1c(=N)c(C(=O)NCc2ccco2)cc2c(=O)n3ccccc3nc21`, the Potency result was “inactive”.

As for `CN(C)c1ccc(/C=C/c2nc3ccccc3s2)cc1`, the Potency entry is “inactive”.

As for `C#CCN(C[C@H]1[C@H](OC(=O)NC2CCCC2)[C@H](OC(=O)NC2CCCC2)C[C@@H](C(=O)OC)[C@H]1C(=O)OC)S(=O)(=O)c1ccc(C)cc1`, the Potency is 39.8 µM (active).

Turning to `CCC/C=N/Nc1nc2ccccc2s1`, the Potency entry is “inactive”.

On to `COc1cccc2c1C(=O)c1c(O)c3c(c(O)c1C2=O)CC(O)(C(=O)CO)CC3OC1CC(N(C)C)C(O)C(C)O1` (stereo unspecified), for which the Potency is 1.19 µM (active).

Regarding `Cc1ccc([C@H]2C[C@@H](O)[C@H](n3cc(-c4ccc(F)cc4)nn3)CN2C(=O)C2CCCCC2)cc1`, the Potency is 22.4 µM (active).

Take `CCCC/C=C1/CCC(CN(C)C)C1=O` (stereo unspecified): the Potency is 37.7 µM (active).

`NS(=O)(=O)c1ccc(CNC(=O)/C=C/c2ccco2)cc1`: the Potency entry was “inactive”.

Regarding `O=C(O)c1ccc(NC2=C/C(=N/S(=O)(=O)c3ccccc3)c3ccccc3C2=O)cc1`, the Potency was 39.8 µM (active).

Consider `CCC1CCCCN1C(=O)c1ccc(OC2CCN(C(=O)COC)CC2)cc1` (stereo unspecified), for which the Potency result is “inactive”.

With `Cc1csc(N=Nc2ccc(N(C)C)cc2)[n+]1[O-]`, the Potency was 14.1 µM (active).

`Cc1ccc(S(=O)(=O)N(Cc2ccccc2)c2ccccc2C(=O)N2CCCCC2)cc1`: the Potency is 31.6 µM (active).

On to `NC[C@H](Cc1ccccc1)NCCc1cc(C(F)(F)F)cc(C(F)(F)F)c1`, for which the Potency is 39.8 µM (active).

As to `CCCCCCSc1cc(-c2nc3cnccn3c2NCCCC)ccc1OC`, the Potency result was “inactive”.

Take `CCCCCCSc1cc(-c2nc3cc(C)ccn3c2NCCCC)ccc1OC`: the Potency is 35.5 µM (active).

Take `Oc1cccc(Nc2c3ccccc3nc3ccccc23)c1`: the Potency entry is “inactive”.

Regarding `Cn1c2nc(=O)n(-c3ccccc3)c(=O)c-2nc2c1CCCC2`, the Potency entry was “inactive”.

Turning to `CN1CCC(N(C)C(S)=NCCc2ccccc2)CC1`, the Potency entry was “inactive”.

Consider `O=C(N/N=C/c1c(O)ccc2ccccc12)c1cccc(C(F)(F)F)c1`, for which the Potency entry was “inactive”.

Take `Cc1ccccc1-c1nnn(CC(=O)Nc2ccc3c(c2)OCO3)n1`: the Potency entry is “inactive”.

In the case of `Cn1cc(/C=C2\SC(=S)N(NC(=O)c3ccccc3)C2=O)c2ccccc21`, the Potency entry was “inactive”.

With `O=C(NCCNc1ccc([N+](=O)[O-])cc1)c1cccc(Br)c1`, the Potency result is “inactive”.

For the compound `COC(=O)c1c(NC(=O)c2ccc(S(=O)(=O)N3CCCC(C)C3)cc2)sc2c1CCN(C(C)C)C2` (stereo unspecified), the Potency entry is “inactive”.

Consider `O=C(CCCNC1=NS(=O)(=O)c2ccccc21)Nc1ccc(Cl)cc1`, for which the Potency result is “inactive”.

With `CCn1c(COc2cccc(C)c2)nnc1SCC(=O)NC1CCCC1`, the Potency result is “inactive”.

Consider `CC(OC(=O)C1COc2ccccc2O1)C(=O)c1ccccc1` (stereo unspecified), for which the Potency result was “inactive”.

Take `O=C(NNC(=O)c1cc(-c2ccc(Br)cc2)nc2ccccc12)c1csc(N2CCOCC2)n1`: the Potency entry was “inactive”.

As to `COc1ccccc1CCn1cnc(-c2ccc(Br)cc2)c1C(C)C`, the Potency is 25.1 µM (active).

With `NNC(=O)c1oc2nc(-c3ccccc3)cc(-c3ccco3)c2c1N`, the Potency result was “inactive”.

In the case of `CC1CCCC(C)N1C(=O)COC(=O)C12CC3CC(CC(Cl)(C3)C1)C2` (stereo unspecified), the Potency entry was “inactive”.

For `CCCCCCn1c(=O)n2n(c1=O)[C@@H]1CN(S(=O)(=O)c3ccc(C)cc3)C[C@]1(O)[C@@H](OC(=O)NCc1ccccc1)C2`, the Potency was 28.2 µM (active).

With `OCCN(Cc1ccccc1)C(S)=Nc1ccc(F)cc1`, the Potency entry is “inactive”.

For the compound `N#Cc1nc(/C=C/c2ccc(F)cc2)oc1N1CCCCCC1`, the Potency result is “inactive”.

Turning to `Cc1ccc(C(=O)Nc2nc3n(n2)C(c2ccccc2)C=C(c2ccccc2)N3)cc1` (stereo unspecified), the Potency entry is “inactive”.

With `COC(=O)Cc1c(C(=O)OC)nnn1-c1cccc(C(F)(F)F)c1`, the Potency result is “inactive”.

With `COc1cc(NC(=O)CN2CCN(S(=O)(=O)/C=C/c3ccccc3)CC2)cc(OC)c1OC`, the Potency result was “inactive”.

`CCCSc1ccc(-c2nn(-c3ccccc3)cc2/C=C(/C#N)C(=O)NCCCOC)cc1`: the Potency entry was “inactive”.

In the case of `CCOC(=O)c1cc2c(=O)n3ccccc3nc2n(CCCOC)/c1=N\C(=O)C(C)(C)C`, the Potency result is “inactive”.

Regarding `COc1cc(C(=O)O/N=C2/C=CC(=O)C(C)=C2C)cc(OC)c1OC`, the Potency is 39.8 µM (active).

As to `C=CCn1cc[n+](-c2nc3ccccc3nc2[N-]S(=O)(=O)c2cccs2)c1`, the Potency entry was “inactive”.

For the compound `Cc1nc(N/N=C/c2cccc([N+](=O)[O-])c2)cc(N2CCCCC2)n1`, the Potency entry is “inactive”.

Consider `COc1ccc([N+](=O)[O-])cc1C(=O)Nc1ccc(Cc2ccncc2)cc1`, for which the Potency result was “inactive”.

In the case of `COc1ccc(/C=C/CN2CCCC(CCC(=O)NCc3ccc(F)c(F)c3)C2)cc1` (stereo unspecified), the Potency result was “inactive”.

In the case of `COc1ccccc1[C@H]1C(c2ccc(F)cc2)=NN(c2ccccc2)[C@@H]1CO`, the Potency entry was “inactive”.

On to `Cc1ccc(C(=O)c2no[n+]([O-])c2C(=O)c2ccc(C)cc2)cc1`, for which the Potency is 31.6 µM (active).

Turning to `O=C(O)c1ccccc1Cc1nc(O)c2ccc(Cl)cc2n1`, the Potency result is “inactive”.

Take `COc1ccc(C2C=C(c3ccc(C)c(C)c3)Nc3ncnn32)c(OC)c1OC` (stereo unspecified): the Potency result is “inactive”.

In the case of `Cc1cccc(CC(=O)NC2CCN(C)CC2)c1`, the Potency entry was “inactive”.

For the compound `COC(=O)Cc1c(C)c2ccc3c(c2oc1=O)CN(Cc1ccc(C)cc1)CO3`, the Potency entry is “inactive”.

Regarding `COc1ccccc1CNc1nc(NCC2CC2)nc2ccsc12`, the Potency was 15.8 µM (active).

As to `Nc1cc2sc(-c3ccc(C(=O)O)cc3)nc2cc1Cl`, the Potency result was “inactive”.

As to `CC(C)c1ccc(CN2CCN(S(=O)(=O)c3ccc(Cl)s3)CC2)cc1`, the Potency entry was “inactive”.
